From publication PMC4336329 (PLoS ONE, 2015)
In all, about 310,000 compounds went through this assay and about 14,000 (4.5%) showed an effect of 50% or more. The effect is printed as a negative number. Many of the other results were omitted from the sample, so strong results are more common in it than they were.

What follows are compounds tested against human ether-à-go-go-related gene (hERG) potassium channel (human, UniProt Q12809) (assay: primary screen, population patch clamp on CHO cells stably expressing hERG; higher = less effect of the substance).
Sequence of human ether-à-go-go-related gene (hERG) potassium channel (Q12809 whole entry, looked up): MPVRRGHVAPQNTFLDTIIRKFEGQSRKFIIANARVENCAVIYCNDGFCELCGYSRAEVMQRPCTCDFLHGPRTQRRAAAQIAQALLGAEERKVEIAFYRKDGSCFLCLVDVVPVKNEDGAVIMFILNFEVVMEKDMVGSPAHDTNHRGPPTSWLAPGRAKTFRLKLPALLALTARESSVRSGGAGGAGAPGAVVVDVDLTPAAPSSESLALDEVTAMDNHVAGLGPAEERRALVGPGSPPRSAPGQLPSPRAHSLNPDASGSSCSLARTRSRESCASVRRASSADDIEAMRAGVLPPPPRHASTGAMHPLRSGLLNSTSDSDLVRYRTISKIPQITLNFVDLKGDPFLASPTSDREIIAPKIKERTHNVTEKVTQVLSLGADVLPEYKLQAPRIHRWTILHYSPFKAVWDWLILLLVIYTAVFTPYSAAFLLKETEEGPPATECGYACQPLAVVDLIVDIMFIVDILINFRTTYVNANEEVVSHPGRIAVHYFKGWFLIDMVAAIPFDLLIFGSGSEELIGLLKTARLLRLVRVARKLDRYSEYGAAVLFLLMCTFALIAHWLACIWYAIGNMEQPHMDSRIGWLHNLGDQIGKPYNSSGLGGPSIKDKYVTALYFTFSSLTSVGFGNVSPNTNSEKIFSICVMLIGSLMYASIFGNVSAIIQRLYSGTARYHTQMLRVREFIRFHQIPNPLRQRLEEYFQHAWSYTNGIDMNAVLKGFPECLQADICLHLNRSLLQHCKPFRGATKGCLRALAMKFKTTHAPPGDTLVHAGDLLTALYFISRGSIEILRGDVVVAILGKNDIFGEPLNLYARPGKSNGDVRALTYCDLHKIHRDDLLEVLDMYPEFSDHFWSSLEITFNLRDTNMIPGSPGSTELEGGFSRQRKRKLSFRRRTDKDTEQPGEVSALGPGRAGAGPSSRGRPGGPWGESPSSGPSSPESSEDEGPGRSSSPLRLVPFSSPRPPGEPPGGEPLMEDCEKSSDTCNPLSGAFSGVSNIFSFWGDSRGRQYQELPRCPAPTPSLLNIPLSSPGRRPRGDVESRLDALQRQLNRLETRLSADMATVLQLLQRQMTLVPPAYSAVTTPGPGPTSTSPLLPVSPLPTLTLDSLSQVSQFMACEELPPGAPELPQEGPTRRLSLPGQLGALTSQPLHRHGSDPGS
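Note: peak tail current of the secondary pulse compared with the same well before compound.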

SMILES	hERG current change (%, negative = inhibition) at 10uM [%]
CCCCOc1ccc(CN2CCC(O)CC2)cc1	3.42
O=C(OCc1ccc(Br)cc1)c1ccncc1	5.25
CCOC(=O)N1CCN(S(=O)(=O)c2ccc(C(=O)N(CCN(C)C)c3nc4ccc(CC)cc4s3)cc2)CC1.Cl	-51.9
COc1ccc(OC)c(C(=O)c2coc3ccc(O)c(CN(C)C)c23)c1.Cl	-12.7
COc1ccc(-c2c3c(=O)n(C)c(=O)n(C)c3cn2-c2ccccc2O)cc1	-9.54
COc1cccc(-n2c(SCC(=O)NCCC3=CCCCC3)nc3n[nH]c(C)c3c2=N)c1	-58.9
CN=C(Nc1cccnc1)c1ccccc1	15.6
O=c1cc(N2CCN(c3ccccc3)CC2)[nH]c(=O)n1Cc1ccc(F)cc1	-25.9
O=C(CSC1=NCCS1)NC(NC(=O)CSC1=NCCS1)c1ccccc1	18.6
COc1ccc(C(=O)NC2CC2)cc1OC1CCN(Cc2cnn(C)c2C)CC1	-27.2
O=C(NCc1ccccc1)C1Cc2ccccc2CN1C(=O)c1ccco1 (centres unmarked)	-12.2
COc1ccc(F)cc1C(=O)C1CCCN(Cc2cnc(N3CCCC3)s2)C1 (centres unmarked)	-29.4
CCC(C)(C(=O)Nc1ccccc1C)N(C(=O)CNC(C)=O)c1ccc(C)cc1 (centres unmarked)	14.8
CCC(=O)N(C(=O)CC)N1CCN(c2ccncc2S(=O)(=O)N2CCCCC2)CC1	-52.5
O=c1c2ccccc2nc(SCCN2CCOCC2)n1CCc1ccccc1	-15.4
O=c1c2cc(NC(=S)NC3CCCCC3)ccc2nc2n1CCCCC2	-70.2
O=C(Nc1ccccc1)NC1(C(=O)N2CCN(C(=O)c3ccco3)CC2)CCCCC1	0.526
O=C(O)c1ccc(-n2nncc2-c2ccccc2)cc1	8.58
Cl.O=C(c1ccco1)N(CCCN1CCOCC1)c1nc(-c2ccc(Cl)cc2)cs1	-13.4
CCOc1ccccc1CN1CCNC(=O)C1CC(=O)N(C)Cc1nonc1C (centres unmarked)	8.59
CCOC(=O)N1CCN(C(=O)CN(Cc2ccc(Cl)cc2)S(C)(=O)=O)CC1	-15.5
CC(=O)Nc1ccc(S(=O)(=O)N2CCN(CCCOc3ccccc3Cl)CC2)cc1	-49.6
O=C(COc1ccccc1)N1CCN(C(=O)Cc2ccccc2)CC1	-1.51

SMILES	hERG current change (%, negative = inhibition) at 10uM [%]
Cc1cc(C)c2[nH]c(O)c(N=NC3=NC(=O)CS3)c2c1	-19.6
CCOc1ccc(-c2cc(C(=O)NCCCn3ccnc3)c3ccccc3n2)cc1	-16
C/C(=N/NC(=O)c1ccc2c(c1)OCO2)c1ccc(NC(=O)c2ccc(F)cc2)cc1	9.33
CNC(=O)c1cn(-c2ccc(Cl)cc2)c(=O)c2ccccc12	-9.43
CCOC(=O)c1cnc(-n2nc(C)cc2C)nc1NCCc1ccccc1	-51.6
CCNc1nc(NC(C)CC)nc(ON=C(C)C)n1 (centres unmarked)	-2.23
O=C(N/N=C/c1cccc(O)c1)C(=O)N1CCCCCC1	24.6
CCOc1cc(/C=N/NC(=O)CN2CCCCC2)ccc1OCc1ccccc1	-59.9
Cc1ccc(N2CCN(CCc3ccccc3)CC2)cc1	-36.2
CC1CC(C)CN(S(=O)(=O)c2ccc3c(c2)oc(=O)n3CC(=O)NCc2cccnc2)C1 (centres unmarked)	-17.2
COc1cccc(CN2CCN(Cc3cc(OC)c(OC)c(OC)c3)CC2)c1OC.O=C(O)C(=O)O	-8.03
O=C(Nc1ccc(C(=O)O)cc1)/C(=C\c1ccc([N+](=O)[O-])cc1)NC(=O)c1ccc(Br)cc1	7.58
Cc1ccc(C)c(SCC(=O)Nc2nnc(-c3ccccc3)o2)c1	14.1
C/C(=N\Nc1ccc(C)c(Cl)c1)c1ccncc1	24.8
c1ccc(CNc2ncnc3sccc23)cc1	9.9
CC(C)(C)[C@H]1C=C(C(=O)N2CCN(Cc3ccc4c(c3)OCO4)CC2)O[C@@H](OCCCCO)C1	-23.4
O=C(Nc1cc(F)ccc1F)C1CCCN(c2ncnc3c2nc2n3CCCCC2)C1 (centres unmarked)	-59.5
CN1CCN(c2cc([N+](=O)[O-])ccc2Cl)CC1	-23.3
Cc1cccc(NC(=O)c2ccccc2NC(=O)c2ccccc2)n1	-0.693
COc1ccccc1CNC(=O)CSc1ccc(Br)cc1	-3.01
CCS(=O)(=O)c1nc(S(=O)(=O)c2ccc(Cl)cc2)c(N2CCCC2)s1	10.5
COCCCN1C(=O)c2ccccc2C1C(=O)NC1CCCCCC1 (centres unmarked)	-2.83
CCOCCCN(C)C1CCN(C(=O)c2oc3ccccc3c2NC(=O)Cc2ccc(F)cc2)CC1	-77.8

SMILES	hERG current change (%, negative = inhibition) at 10uM [%]
CCOC(=O)N1CCN(C(=O)CN(C2CCCCC2)S(=O)(=O)c2ccc(F)cc2)CC1	-25.3
Cc1cnc([N+](=O)[O-])n1CCOC(=O)c1cccc(F)c1	-3.45
CCO[C@H]1OC(C(=O)N2CCN(Cc3ccc4c(c3)OCO4)CC2)=C[C@@H](C2CCCCC2)[C@@H]1CCCO	-55.5
COc1nccc(C(F)(F)F)c1C(=O)NC(=O)Nc1ccccc1	-8.51
COc1cccc(NC(=O)C2CCN(C(=O)[C@@H]3Cc4ccccc4CN3)CC2)c1	-48.1
Cc1ccc(C)c(OC(C)C(=O)Nc2nccs2)c1 (centres unmarked)	3.8
O=C(Nc1ccc(Br)cc1Cl)c1cnccn1	5.88
CCCS(=O)(=O)N1CCCC(C(=O)NCCc2ccccc2)C1 (centres unmarked)	-1.02
Cc1sc2nc(SCc3ccc(C(=O)O)cc3)n(Cc3ccco3)c(=O)c2c1C	-59.2
O=C(NC1CC1)C1CCN(C2CCN(C(=O)c3ccc(C(F)(F)F)cc3)CC2)CC1	-56.4
O=C(CCC(=O)c1cccs1)NCc1cccc(C(F)(F)F)c1	-7.88
Cc1cc(NC(=O)c2sc(Nc3ccc(F)cc3)nc2N)no1	20
CN(C)c1ccc(-c2cccc(C3CC=CC4C3C(=O)N(Cc3ccccc3)C4c3ccc4ccccc4c3)c2)cc1 (centres unmarked)	17.5
CN(C)S(=O)(=O)c1ccc(C(=O)Nc2ccccc2OC(F)(F)C(F)F)cc1	-16.6
CCC(C)C(NC(=O)OCc1ccccc1)C(=O)NCC(c1ccccc1)N(C)C (centres unmarked)	-7.1
O=C(C1CCN(c2nc(-c3ccccc3)nc3c2CCC3)CC1)N1CCC(O)CC1	-33.4
COc1cc(CNc2nnnn2C)ccc1OCc1c(F)cccc1Cl	0.756
COC(=O)C1C(O)=C(C=NCc2ccccc2)C(=O)CC1(C)C (centres unmarked)	-5.13
COc1ccc2[nH]c3c(NCCN(C(C)C)C(C)C)ncnc3c2c1	-70.7
O=c1nc(N2CCOCC2)ccn1-c1nc(-c2ccccc2)oc1-c1ccccc1	-9.71
NC(=O)CC(NC(=O)Cc1ccc(Cl)cc1)c1ccc(NC2CC3CCC2C3)c([N+](=O)[O-])c1 (centres unmarked)	-3.01
NC(=O)C1CCN(C(=O)c2cc3c(s2)CCCCC3)CC1	-6.51
COc1ccc(/C=C(\NC(=O)c2ccccc2)C(=O)NCCN2CCOCC2)cc1OC	23

SMILES	hERG current change (%, negative = inhibition) at 10uM [%]
COc1ccc(OC)c(Nc2cc(-c3ccccc3)nc(N)n2)c1	-55.9
CN(CCO)C(=O)c1cccc2c1-c1ccccc1C2=O	4.12
O=C(O)c1cccnc1SCc1ccccc1	-1.22
O=C(Cc1n[nH]c(=O)c2ccccc12)Nc1cccc(S(=O)(=O)N2CCCCCC2)c1	-57.8
NS(=O)(=O)c1ccc(CCNC(=O)CN2CCN(c3ccc(F)cc3)CC2)cc1	-18.7
CCOC(=O)C1(CCc2ccccc2)CCN(C(=O)c2cccc(C)n2)CC1	-11.4
CN1CCN(c2ccc(NC(=S)NC(=O)c3cccc4ccccc34)cc2)CC1	-51
CCNC(=O)NC(=O)C(C)OC(=O)Cc1coc2cc3c(cc12)CCC3 (centres unmarked)	26.6
C/C(=N\NC(=O)Cc1ccc(Cl)c(Cl)c1)c1cccnc1	-12.9
NC(=O)C1CCN(Cc2nc(-c3ccccc3)no2)CC1	-14.1
CCOc1ccc(S(=O)(=O)Nc2ccc(C(=O)NCC(c3ccco3)N3CCCCC3)cc2)cc1 (centres unmarked)	-25.1
O=C(NCCc1nc2ccccc2[nH]1)/C(=C/c1ccc(F)cc1)NC(=O)c1ccco1	-62.8
CCn1c(=O)cc(SCC(=O)NCCCN2CCC(C)CC2)c2ccccc21	-13
COc1ccc2c(c1)CC/C(=C/c1ccco1)C2=O	10.7
CSc1nnc2ccc(-c3cccs3)nn12	-8.27
COc1ccccc1C(=O)NCCC(=O)NCc1ccncc1	-4.37
CC(C)CN1CCC(=O)N([C@H](CO)c2ccccc2)CC1	9.33
Cc1ccc(-n2c(C)c(C)c3c(NCCN(C)C)ncnc32)cc1	-36.3
O=C(N/N=C/c1ccccn1)c1cc(Br)ccc1O	-54.9
O=C(OCC(=O)N1CCCCC1)c1c[nH]c2ccccc12	-7.04
